# Only some compounds are listed: those with a hit (about 10% of all), similar ones and a draw of the others.
# HEK cytotox: Cytotoxic Profiling in HEK 293 Cell Line of Diverse Libraries Using Quantitative High-Throughput Screening; AID 1345083, 2018; Potency, µM (series often up to 115 µM), for the others: top-dose activity change, negative = cytotoxicity, usual class: inhibitors; 94,000 tested, 6.6% active; HEK 293 viability, ATP luminescence (CellTiter-Glo), 48-72 h; also: % is scaled to controls: 0 for no effect and ±100 for the full control effect; nearly all actives have a fitted effect of over 60% in size
#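 HEK 293 seeded at 250 cells/well receive compound via pintool. After 48 or 72 hr at 37 degree Celsius, 5% CO2 and 95% humidity, CellTiter-Glo is dispensed and luminescence read following 10 min at room temperature.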
# hNpr1 antagonist: Natriuretic polypeptide receptor (hNpr1) antagonism - Primary qHTS | HEK293 hNpr1 GloSensor cGMP, ANP-stimulated luminescence | Potency, µM (series often up to 46.3 µM), for inactives: at the top dose activity change, negative = inhibition, hits mostly inhibitors | 76,000 tested, 1.6% active | AID 1347048, 2019; calls by dose curve; also: % is scaled to controls: 0 for no effect and ±100 for the full control effect; nearly all actives have a fitted effect of over 60% in size
#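 HEK293 cells stably expressing human Npr1 and cGMP GloSensor pGS-40F, loaded 2 h with 2% GloSensor reagent, given compound 30 min at room temperature. Luminescence read before and 20 min after 0.1 nM hNppA.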
# GPT2 inhibitor: Primary qHTS assay for inhibitors of Glutamate pyruvate transaminase 2 (GPT2); Potency, µM (series often up to 57.7 µM), without a hit: top-dose activity change, negative = inhibition, usual class: inhibitors; Recombinant GPT2, coupled pyruvate oxidase/HRP Amplex Red fluorescence; Alanine aminotransferase 2 (Homo sapiens), Q8TD30; 100,000 tested, 0.25% active; also: % is scaled to controls: 0 for no effect and ±100 for the full control effect; nearly all actives have a fitted effect of over 60% in size
#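 Fluorescence read-out: pyruvate from GPT2 turnover coupled to pyruvate oxidase, HRP and Amplex Red (0.2mM ThPP, 0.2U/mL PO and HRP, 50uM Amplex final). Substrates 250uM a-KG, 2mM L-alanine; enzyme 10ng/uL; 30 min RT.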
# FLuc inh-1: Firefly luciferase inhibition profiling of diverse chemical library using quantitative high-throughput screening; Luciferin 4-monooxygenase (Photinus pyralis), P08659; purified P. pyralis luciferase, luminescence, biochemical; Potency, µM (highest dose often 115 µM), usual class: inhibitors; 76,000 tested, 2.5% active; AID 1347043, 2019; also: % is scaled to controls: 0 for no effect and ±100 for the full control effect; nearly all actives have a fitted effect of over 65% in size
# Target sequence (P08659 whole entry, looked up): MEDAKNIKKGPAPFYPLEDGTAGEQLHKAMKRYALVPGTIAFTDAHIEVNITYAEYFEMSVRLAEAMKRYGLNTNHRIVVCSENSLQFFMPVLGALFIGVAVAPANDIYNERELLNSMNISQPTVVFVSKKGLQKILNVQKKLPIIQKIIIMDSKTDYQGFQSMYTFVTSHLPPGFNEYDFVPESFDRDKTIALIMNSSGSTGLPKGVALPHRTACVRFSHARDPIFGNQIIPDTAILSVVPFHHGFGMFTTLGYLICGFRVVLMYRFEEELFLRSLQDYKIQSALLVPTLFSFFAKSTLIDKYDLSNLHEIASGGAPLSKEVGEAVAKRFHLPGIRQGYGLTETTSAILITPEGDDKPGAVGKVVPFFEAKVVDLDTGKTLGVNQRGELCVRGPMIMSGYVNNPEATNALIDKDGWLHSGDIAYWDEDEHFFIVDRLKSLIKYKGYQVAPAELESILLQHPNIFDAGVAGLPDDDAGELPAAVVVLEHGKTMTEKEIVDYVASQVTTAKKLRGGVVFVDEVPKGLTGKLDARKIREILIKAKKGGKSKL
#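 Inhibitors were tested against purified firefly luciferase in a biochemical, low-substrate format (both substrates at 10uM) and luminescence measured with a CCD imager.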
# NIH3T3 tox: Cytotoxic Profiling in NIH 3T3 Cell Line of Diverse Libraries Using Quantitative High-Throughput Screening; NIH 3T3 viability, CellTiter-Glo ATP luminescence, 48-72 h; AID 1345082, 2018; 94,000 tested, 4.3% active; Potency, µM (doses to about 96.7 µM), inactives show at the top dose activity change, negative = cytotoxicity, most hits filed as inhibitors; also: % is scaled to controls: 0 for no effect and ±100 for the full control effect; nearly all actives have a fitted effect of over 55% in size
#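 Cytotoxicity was measured by CellTiter-Glo ATP luminescence after 48 or 72 h compound exposure at 37 °C. Mouse NIH 3T3 fibroblasts were seeded at 400 cells/well and dosed by 23 nL pin transfer.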
# FLuc SDR no ATP: Firefly luciferase (FLuc-C-HiBiT) SDR gain of signal screen - without ATP; shares compounds with FLuc inh-1; Purified FLuc-C-HiBiT, Nano-Glo HiBiT luminescence, no ATP; Potency, µM (doses to about 32.7 µM), inactives show top-dose activation (signal gain), hits mostly activators; 1,300 tested, 7.8% active; also: nearly all actives have a fitted effect of over 55% in size
# FLuc SDR ATP: Firefly luciferase (FLuc-C-HiBiT) SDR gain of signal screen - plus ATP. shares compounds with FLuc inh-1. purified FLuc-C-HiBiT + ATP, HiBiT complementation luminescence. Potency, µM (series often up to 32.7 µM), for inactives: top-dose activation (gain of signal), usual class: activators. 1,300 tested, 8.7% active;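 also: signal reports ligand binding via conformational change of the enzyme rather than luciferase catalysis; % of control where 0% means no effect; nearly all actives have a fitted effect of over 55% in size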
# FLuc inh-2: Firefly luciferase (FLuc-C-HiBiT) enzymatic inhibition screen - Functional assay; shares compounds with FLuc inh-1; purified FLuc-C-HiBiT enzyme, luciferin luminescence; Potency, µM (series often up to 32.7 µM), for inactives: top-dose activity change, negative = inhibition, hits mostly inhibitors; 1,300 tested, 42% active; AID 1963320, 2024; also: % is scaled to controls: 0 for no effect and ±100 for the full control effect; nearly all actives have a fitted effect of over 70% in size
# * = called active by the depositor; i = inactive; ? = inconclusive; / = no result given; [ ] = dose if it differs, or a comment. Unless noted, calls follow the shape of the dose curve; as a rule, active = well fitted curve in the direction sought with a large enough effect; inconclusive = small, poorly fitted or top-dose-only effect, or another doubt; inactive = no such curve, though single readings can be large; an effect the other way counts as inactive or inconclusive. Potency is read from the fitted curve at half-maximal effect.
SMILES,HEK cytotox,hNpr1 antagonist,GPT2 inhibitor,FLuc inh-1,NIH3T3 tox,FLuc SDR no ATP,FLuc SDR ATP,FLuc inh-2
CC(C)NC(=O)N1CCNc2cnc(Nc3cccc(F)c3)nc2C1,?,?,-13.1%[88.5 µM],i,?,/,/,/
COc1ccc(C2(C(=O)N3CCCCCC3c3nc(C4CC4)no3)CC2)cc1 (stereo not drawn),?,-14.9%,i,i,?,/,/,/
CN(C(=O)c1ccccc1)C1CCCc2ccccc21 (stereo not drawn),?,-0.3%[70.6 µM],i,i,?,/,/,/
Cn1cc(/C=C2\C(=O)Nc3cccnc32)c2ccccc21,/,/,/,/,/,16.7%,9.6%,?
c1ccc2sc([C@H]3CCN(CC4CCCCC4)C3)nc2c1,?,-5.3%[70.6 µM],i,i,?,/,/,/
CCNc1cc(N2CCC(CCC(=O)O)CC2)ncn1,10.8%,0.0%,i,31.6µM*,-8.0%,12.8%,9.89µM*,5.56µM*
Fc1ccc(NC(=S)N[C@H]2CO[C@H]3[C@@H]2OC[C@@H]3n2nnnc2Oc2ccc(-n3cncn3)cc2)cc1,?,?,-16.6%,i,?,/,/,/
Cc1nnc(CN(C)c2ccc(-c3nc(-c4cccc(Cl)c4)no3)cn2)o1,?,11.2µM*,?,1.12µM*,?,17.0%,17.7%,4.95µM*
CCn1ccc(C(=O)N2CCC3(CC2)CN(C2CCC2)CC3COC)n1 (stereo not drawn),-13.4%,/,i,/,-26.5%,/,/,/
CC(C)COC(=O)N1C[C@H](C(N)=O)[C@H]2c3ccccc3N(C)C(=O)[C@]21C,-20.1%,/,/,/,?,/,/,/
CNC(=O)c1cc(C)nc2onc(C3CCCN(C(=O)c4ccc(Cl)cc4)C3)c12 (stereo not drawn),?,/,/,/,-22.9%,/,/,/
COc1ccc(OCc2cc(C(=O)N3C[C@H]4CC[C@H]3C4)n[nH]2)c(Cl)c1,?,-17.8%,i,8.91µM*,?,13.2%,12.8%,-5.1%
Cc1ccc(Cc2cn3cc(-c4ccccc4)nc3s2)cc1,/,/,/,/,/,?,?,0.442µM*
COc1ccc(CN2CCCC(COc3ccccc3C(=O)NC3CC3)C2)c(OC)c1 (stereo not drawn),?,-1.0%,i,i,-4.4%,/,/,/
Cc1ccc(-n2cc(CN3CCn4nc(C(O)c5nccn5C)cc4C3)cn2)cc1 (stereo not drawn),-7.6%,5.6%,?,?,-22.8%,/,/,/
O=c1oc2ccc(F)cc2cc1-c1nc(-c2cccs2)no1,/,/,/,/,/,14.1%,19.5%,?
C[S+](=O)([O-])CCn1ncc2cc(OCc3cccc(-c4cccnc4)c3)ccc21,79.4µM*,28.2µM*,-5.7%[88.5 µM],5.01µM*,?,22.9%[49.3 µM],?,16.1µM*
CCc1cccc(-n2nnc(-c3nsc(NC(=O)c4cccs4)n3)c2C)c1,/,/,/,/,/,13.3%,14.4%,-18.6%
CNC(=O)c1cc(C)nc2onc(C3CCCN(C(=O)Cc4ccccn4)C3)c12 (stereo not drawn),i,/,/,/,-5.7%,/,/,/
